Results on 40 molecules are retold here after PubChem BioAssay (Tox21).

Inconclusive results are not listed. A call without a number means that no potency is given here. A structure can be active in one record and inactive in another. Calls of active or inactive are those of the source. The call rests on the fitted dose curve; in most records, active means well fitted cell-killing curve with a large enough effect in the repeat runs; inconclusive means weak or mixed curves, or effect the other way; inactive means no such curve, though single readings can be large or run the other way.
Potency means the concentration at half of the fitted maximal effect.

The assay is described as follows: qHTS assay to identify small molecule agonists of the RXR signaling pathway - cell viability counter screen (AID 1159529). Further: nearly all actives have a fitted effect of over 50% in size. The conditions noted are these: RXR-alpha-bla HEK293T viability, CellTiter-Glo, 16 h; series mostly up to 76.8 µM. An excerpt: National Center for Advancing Translational Sciences [NCATS]
NIH Chemical Genomics Center [NCGC]
U.S. Environmental Protection Agency [EPA]
National Institutes of Environmental Health Sciences [NIEHS]
National Toxicology Program [NTP]
U.S. Food and Drug Administration [FDA]
The Retinoid X receptor (RXR), a nuclear hormone receptor expressed in liver, spleen, placenta, epidermis, central nervous system. These receptors are able to form homo and heterodimers with other nuclear receptors and due to this heterodimerizing ability, RXR functions as master regulators producing diverse physiological effects. Three subtypes of RXR exist; alpha, beta and gamma. Retinoid X receptor alpha (RXR-alpha) has potential roles in metabolic signaling pathways, skin alopecia, dermal cysts, cardiac development, insulin sensitization etc. Therefore screening environmental chemicals on RXR-alpha signaling can be used for the studies focused on such therapeutic applications. For quantification of RXR-alpha ligands signaling, GeneBLAzer RXR alpha-UAS-bla HEK 293T (Life Technologies, Carlsbad, CA) cells containing a beta-lactamase reporter-gene under control of Retinoid X receptor-alpha response element were used to screen Tox21 10K library. The cytotoxicity of the Tox21 compound library against the RXR-alpha HEK 293T cell line was tested in parallel by measuring cell viability using CellTiter-Glo assay (Promega Corporation, Madison, WI) in the same wells.
Tox21 Assay Protocol Summary:
RXR-alpha HEK 293T cells were dispensed at 2,000 cells/6 uL of assay medium containing 2% charcoal-stripped FBS using a Multidrop Combi (ThermoFisher Scientific, Waltham, MA) dispenser. The assay was performed in black wall/clear-bottom 1536-well plates (Greiner Bio-One North America Inc. Monroe, NC). Tetraoctyl ammonium bromide was used as a positive control in the cytotoxicity screen. After the assay plates were incubated at 37 C and 5% CO2 for 5 hr, 23 nL of compounds dissolved in DMSO, positive control or DMSO only were transferred to the assay plate by a Pintool station (Kalypsys, San Diego, CA). The assay plates were incubated at 37 C and 5% CO2 for 16 hr. One uL of LiveBLAzer B/G FRET substrate (Life Technologies) was added using a Flying Reagent Dispenser (FRD) (Aurora Discovery, San Diego, CA) and the plates were incubated at room temperature for 2 hr. Fluorescence intensity (405 nm excitation, 460/530 nm emission) was measured using an Envision plate reader (PerkinElmer, Shelton, CT). For cytotoxicity, 4 uL/well of CellTiter-Glo reagent was added into the assay plates using an FRD. After 30 min incubation at room temperature, the luminescence intensity was measured using a ViewLux plate reader (PerkinElmer).
For orientation: qHTS replaces the single test concentration by a dilution series.
On to `Cc1c(C(=O)NN2CCCCC2)nn(-c2ccc(Cl)cc2Cl)c1-c1ccc(Cl)cc1`, for which the Potency entry was “inactive”.
The same measure, in the same setting: the result for `OC(CCCN1CCCCC1)(c1ccccc1)c1ccccc1` reads “inactive”; that for `CCCCCCCCCCCC[N+](C)(C)CCCS(=O)(=O)[O-]`, “inactive”; that for `Cc1ccc(Nc2nccc(N(C)c3ccc4c(C)n(C)nc4c3)n2)cc1S(N)(=O)=O`, “inactive”.
Still for that read-out and setting: as for `CCn1cc(C(=O)O)c(=O)c2cc(F)c(N3CCNCC3)nc21`, the entry is “inactive”.
For `CC(C)OCC1CO1` (stereo not given), the Potency entry was “inactive”.
Same read-out and setting: as for `O=C(O)Cc1ccc(-c2ccccc2)cc1`, the entry is “inactive”; as for `CNC(=O)N(c1ccccc1)c1ccccc1`, “inactive”; as for `O=C(c1ccc(O)cc1)c1ccc(Cl)cc1`, “inactive”.
Consider `O=C(O)c1ccc(CO)o1`, for which the Potency entry is “inactive”.
As to `COC(=O)Nc1nc2ccc(C(=O)c3cccs3)cc2[nH]1`, the Potency entry was “inactive”.
Take `OC/C(Br)=C(\Br)CO`: the Potency entry is “inactive”.
`Cc1cc(S(=O)(=O)O)ccc1N=Nc1c(O)ccc2ccccc12`: the Potency result is “inactive”.
`C=CCCCCCCCCCCCCCCCC`: the activity change, negative = cytotoxicity was 6.72% [at 6.97 µM] (inactive).
With `COCCOC`, the Potency result is “inactive”.
For the molecule `CCOC(=O)C(C)Oc1ccc(Oc2nc3ccc(Cl)cc3o2)cc1` (stereo not given), the Potency result is “inactive”.
Still for that read-out and setting: as for `NC(=O)Nc1ccc(Cl)c(Cl)c1`, the entry is “inactive”; as for `CCCCC(CC)C(=O)OCCOCCOCCOCCOC(=O)C(CC)CCCC` (stereo not given), “inactive”.
Same read-out and setting: as for `CCCCCCCC/C=C\CCCCCCCC(=O)OC`, the entry is “inactive”.
Consider `COc1ccc([C@@H]2Sc3ccccc3NC(=O)[C@@H]2O)cc1`, for which the Potency entry was “inactive”.
On the same count and under the same terms, the result for `CCC1(C)CC(=O)NC1=O` (stereo not given) reads “inactive”.
The same measure, in the same setting: as for `CC(=N\O)/C(C)=N/O`, the entry is “inactive”; as for `COc1ccccc1N=Nc1c(S(=O)(=O)O)cc2cc(S(=O)(=O)O)cc(NC(C)=O)c2c1O`, “inactive”; as for `O=S(=O)(c1ccccc1)c1ccc(Cl)cc1`, “inactive”.
For `Nc1ccc(C(=O)OCCCOC(=O)c2ccc(N)cc2)cc1`, the Potency result was “inactive”.
`CCCCCCCCCCCCCCCCBr`: the activity change, negative = cytotoxicity was 2.29% [at 15.8 µM] (inactive).
With `Cc1oncc1C(=O)Nc1ccc(C(F)(F)F)cc1`, the Potency is 43.6 µM (active) and inactive.
The same measure, in the same setting: as for `CCN(Cc1cccc(S(=O)(=O)O)c1)c1ccc(C(=C2C=CC(=[N+](CC)Cc3cccc(S(=O)(=O)[O-])c3)C=C2)c2ccccc2)cc1`, the entry is “inactive”; as for `CC1=C(C=O)C(C)(C)CCC1`, “inactive”.
On the same count and under the same terms, as for `O=C(CCCCCCCCC#CI)Oc1ccccc1`, the entry is “inactive”; as for `Oc1ccc(Nc2ccccc2)cc1`, 30.9 µM (active).
As to `CCCOc1ccc(S(=O)(=O)N2CCN(CC)CC2)cc1-c1nc2c(CC)n(Cc3ccccn3)nc2c(=O)[nH]1`, the Potency entry was “inactive”.
Turning to `CCCC(=O)O[C@]1(C(=O)COC(=O)CC)CC[C@H]2[C@@H]3CCC4=CC(=O)CC[C@]4(C)[C@H]3[C@@H](O)C[C@@]21C`, the activity change, negative = cytotoxicity was 2.05% [at 15.8 µM] (inactive).
Consider `CCCCN(CCCC)C(=S)SSC(=S)N(CCCC)CCCC`, for which the Potency was 48.5 µM (active).
For `[O]=[Bi]`, the activity change, negative = cytotoxicity is 0.795% [at 6.97 µM] (inactive).
Consider `OCC1CC=CCC1` (stereo not given), for which the Potency result is “inactive”.
Still for that read-out and setting: as for `CCC(C)=O`, the entry is “inactive”; as for `Nc1nccs1`, “inactive”.
On the same count and under the same terms, as for `CC1C2CC(CC2C2CCCC(O)C2)C1(C)C` (stereo not given), the figure is 38.9 µM (active).
Turning to `Nc1nc(Cl)nc2c1ncn2[C@@H]1O[C@H](CO)[C@@H](O)[C@@H]1F`, the Potency result was “inactive”.
